Shown are actives, neighbours in structure and some others; about 3.5% of the full set was active somewhere.
FBW7 activator: human FBW7 E3 ligase activation, primary screen; hit rate 0.13% among 650,000; normalized activity (activation), % at 26.1 µM; AID 1259310; AlphaScreen FBW7–phospho-cyclin E peptide binding, activator screen; Q969H0; in the data active means normalized activity above about 1.9%;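 further: purified mutant Fbw7 with reduced substrate affinity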
MITF primary: blocks human microphthalmia-associated transcription factor; O75030; AlphaScreen MITF homodimerization, bead proximity signal; inhibition, % at 2.6 µM; hit rate 0.91% among 650,000; in the data active means inhibition above about 50%
TEAD-YAP inh: TEAD-YAP interaction inhibition. HEK-TIYL cells, TEAD-Gal4/YAP UAS-luciferase luminescence. inhibition, % at 9.12 µM. hit rate 1.4% among 640,000. AID 1259422; in the data active means inhibition above about 32%
GPR151 ag: human GPR151 activation | Q8TDV0 | PathHunter beta-arrestin GPR151 cells, luminescence | activation, % at 11.2 µM | hit rate 1% among 650,000 | AID 1508602; in the data active means activation above about 4.9%
Target sequence (Q8TDV0 whole entry, looked up): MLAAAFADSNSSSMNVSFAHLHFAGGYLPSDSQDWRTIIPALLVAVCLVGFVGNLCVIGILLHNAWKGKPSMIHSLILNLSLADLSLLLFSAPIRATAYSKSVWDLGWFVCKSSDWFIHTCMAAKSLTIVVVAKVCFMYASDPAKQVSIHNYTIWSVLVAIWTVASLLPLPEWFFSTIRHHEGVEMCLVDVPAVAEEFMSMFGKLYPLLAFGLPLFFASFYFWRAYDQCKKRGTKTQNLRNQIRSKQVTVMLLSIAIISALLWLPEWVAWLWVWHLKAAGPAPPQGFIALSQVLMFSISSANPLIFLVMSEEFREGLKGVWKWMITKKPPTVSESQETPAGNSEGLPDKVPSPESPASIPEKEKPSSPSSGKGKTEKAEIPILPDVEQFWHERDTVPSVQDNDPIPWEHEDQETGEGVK
MITF confirm: confirmation of human MITF inhibitors | shares compounds with MITF primary | hit rate 16% among 4,700 | AlphaScreen MITF homodimerization, biotin/His-MITF beads | inhibition, % at 2.6 µM | AID 1259372;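 active means inhibition above a cutoff derived from the DMSO control wells, cut at about 28% in these data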;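 further: inhibitors lower the bead chemiluminescence by keeping MITF from dimerizing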
AS interf DR: optically interferes with AlphaScreen signal in dose response | hit rate 6% among 480 | shares compounds with MITF primary | IC50, µM | AlphaScreen optical interference counterscreen, cell-free; call rule not given here
AS interf ctr: counter-screen: compounds optically interfering with AlphaScreen. shares compounds with MITF primary. LysRS AlphaScreen counterscreen, signal interference, triplicate. inhibition, % at 2.6 µM. hit rate 7.6% among 4,700. AID 1259376;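 active means inhibition above a cutoff derived from the DMSO control wells, cut at about 30% in these data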
Large screens that a line does not name were inactive (follow-up assays come after a bar, where shown); ! = a repeat was not active.

Cn1c(=O)c2c(nc(CN3CCN(c4cccc(Cl)c4)CC3)n2CCCO)n(C)c1=O	none
COc1ccc(NS(=O)(=O)c2cc([N+](=O)[O-])ccc2N/N=C(\C)c2ccccn2)cc1	none
COc1ccc(C)cc1NC(=O)N1CCC(CO)(CC2CCCCO2)CC1 (stereo not given)	none
COc1ccccc1C1(O)CC2CCC(C1)N2C(=O)c1cccnc1 (stereo not given)	MITF primary 73.0 | MITF confirm inactive | AS interf ctr inactive
COc1ccc(/C=C2\SC(=O)N(CC(=O)Nc3ccc(C)cc3)C2=O)cc1OC	none
COc1cc(CN2CCC(Cn3c(C)nc4ccccc43)CC2)cc(OC)c1	MITF primary 59 | MITF confirm inactive | AS interf ctr inactive
COc1ccc(OC)c(CN2CCN(CC3CC=CCC3)CC2)c1 (stereo not given)	MITF primary 54 | MITF confirm inactive | AS interf ctr inactive
CS(=O)(=O)Nc1ccc(-c2cnc3cccc(Nc4cncnc4)c3c2)cc1	none
COc1cccc(C(=O)N[C@H]2C[C@H]3C(=O)N[C@H](C)C(=O)N3C2)c1	MITF primary 65.9 | MITF confirm inactive | AS interf ctr inactive
CCN(CC)CCCOc1ccc2ccccc2c1	MITF primary 66.3 | MITF confirm inactive | AS interf ctr inactive
O=C(c1sc2cccc(Cl)c2c1Cl)N1CCOCC1	none
Oc1cccc(Nc2nc(N3CCOCC3)c3ccccc3n2)c1	none
O=C(Nc1ccccc1C(F)(F)F)c1ccc(NC(=O)c2ccccc2C(=O)O)cc1	MITF primary 55.5 | MITF confirm inactive | AS interf ctr inactive
Cc1cc(C)c2nc(/N=C/c3cc([N+](=O)[O-])cc([N+](=O)[O-])c3O)sc2c1	none
O=S(=O)(c1ccc2ccccc2c1)N1CCN(Cc2ccncc2)CC1	MITF primary 79 | MITF confirm inactive | AS interf ctr inactive
CC(=O)c1ccc(N(C(F)F)S(=O)(=O)c2ccc(Cl)cc2)cc1	none
COc1ccccc1CN[C@H]1C[C@H]2C(=O)N[C@H](CO)C(=O)N2C1	none
O=c1ccc(-c2ccc3cnc(Nc4ccc(-n5cnc(N6CCOCC6)n5)cc4)nc3c2)c[nH]1	MITF primary 60 | MITF confirm inactive | AS interf ctr inactive
CC1CCCN(C(=O)Cn2nnc(-c3ccc(C(F)(F)F)cc3)n2)C1 (stereo not given)	none
COc1ccc(/C=N/NC(=O)C(O)c2ccccc2)c(O)c1 (stereo not given)	none
CCc1ccc(CN2CCN(Cc3cccc(Oc4ccccc4)c3)CC2)cc1	MITF primary 66.7 | MITF confirm inactive | AS interf ctr inactive
Cc1cc(OCCOCCN2CCNCC2)cc(C)c1Cl	MITF primary 64 | MITF confirm inactive | AS interf ctr inactive
Cc1cccc(C(C)(C)C)c1OCCN1CCOCC1	MITF primary 80 | MITF confirm inactive | AS interf ctr inactive
O=C(Cc1ccccc1F)Nc1ccc2c(c1)CN(C(=O)c1csnn1)CC2	none
CN1CCN(Cc2c3ccccc3cc3ccccc23)CC1	MITF primary 76 | MITF confirm inactive | AS interf ctr inactive
COCc1cc(=O)[nH]c(Nc2nc3ccccc3o2)n1	MITF primary 64.6 | MITF confirm 75.0 | AS interf ctr 100.6
Cc1ccc(-c2[nH]nc3c2C(c2cccc(OCc4ccc(F)cc4)c2)C(C#N)=C(N)O3)cc1 (stereo not given)	none
c1ccc(CNc2nc(Nc3ccc4ncccc4c3)nc3c2ncn3-c2ccsc2)cc1	none
CCOC(=O)C1CCCN(C(=O)CN2N=C(c3ccccc3)CCC2=O)C1 (stereo not given)	none
O=C(NC1CC2CCC1C2)c1ccc(Cl)c(S(=O)(=O)Nc2ccccc2)c1 (stereo not given)	none
COc1cc([N+](=O)[O-])cc2c1NC(c1ccncc1)C1CC=CC21 (stereo not given)	none
COc1ccc(CN2CCCC(C(=O)N3CCCCCC3)C2)cc1 (stereo not given)	MITF primary 73 | MITF confirm inactive | AS interf ctr inactive
O=C1CSC(=Nc2cccc(Br)c2)N1	MITF primary 53 | MITF confirm inactive | AS interf ctr inactive
Cc1ccc(C)c(N2CCN(C(=O)CCC(=O)N3CCSc4ccccc43)CC2)c1	none
CCn1c(=O)n(CC(=O)Nc2ccccc2OC)c(=O)c2ccccc21	none
COc1cc(Nc2nc(C)cc(Nc3ccc(NC(C)=O)cc3)n2)cc(OC)c1OC	none
COCCNCC(=O)Nc1ccc(CN2CCCCC2)cc1	MITF primary 53 | MITF confirm inactive | AS interf ctr inactive
CCCCN(CC)C(=O)NCc1noc2ccccc12	none
CC(NC(=O)CN(C)C1CCN(C)CC1)c1ccccc1 (stereo not given)	MITF primary 59 | MITF confirm inactive | AS interf ctr inactive
CCOC(=O)c1sc(N2C(=O)C(O)=C(C(=O)c3ccco3)C2c2ccc(OC)cc2)nc1C (stereo not given)	none
Cc1ccc(-c2[nH]ncc2CN2CCN(C)CC2)cc1	MITF primary 69.0 | MITF confirm inactive | AS interf ctr inactive
Cc1cccc(NC2=C(C(=O)c3ccc(Cl)cc3)C(c3ccc(F)cc3)N(CCCCCC(=O)O)C2=O)c1 (stereo not given)	MITF primary 79 | MITF confirm inactive | AS interf ctr inactive
CS(=O)(=O)N(CC(=O)Nc1ccc(F)cc1)c1ccc(Oc2ccccc2)cc1	MITF primary 68 | MITF confirm inactive | AS interf ctr inactive
COC(=O)c1ccccc1NC(=O)c1noc2c1COc1ccccc1-2	none
Cn1nnnc1SCC(=O)Nc1ccccc1N1CCOCC1	MITF primary 63.4 | MITF confirm inactive | AS interf ctr inactive
CC(=O)N1c2cc(N)ccc2NC(=O)CC1C (stereo not given)	none
OC(CNCCCn1ccnc1)COc1cccc2ccccc12 (stereo not given)	MITF primary 84 | MITF confirm inactive | AS interf ctr inactive
Clc1ccc(OCCN2CCNCC2)c(Br)c1	MITF primary 65 | MITF confirm inactive | AS interf ctr inactive
COc1ccc(C(=O)/C=C/Nc2ccc(O)cc2C)cc1OC	none
O=c1cnnc(SCc2cccc(F)c2)[nH]1	none
COc1ccc(/C=C2/C(=O)NC(=O)N(Cc3ccccc3)C2=O)cc1OC	none
CCCCNC(=O)c1ccc(CN(c2ccccc2)S(C)(=O)=O)cc1	MITF primary 91.6 | MITF confirm inactive | AS interf ctr inactive
FC(F)(F)c1ccccc1CN1CCN(C2CCCCCC2)CC1	MITF primary 78.0 | MITF confirm inactive | AS interf ctr inactive
COc1cc(OC)c(OC)cc1CN1CCN(CC2CC=CCC2)CC1 (stereo not given)	MITF primary 51 | MITF confirm inactive | AS interf ctr inactive
CC(=O)N1C(=O)C2(C(C#N)=C(N)Oc3n[nH]c(-c4ccc(F)cc4)c32)c2ccccc21 (stereo not given)	none
